Compound activity from PubChem BioAssay.
Hits are enriched below; roughly 12% of the tested compounds scored in any of these assays.
SARS PLpro yeast: blocks SARS-CoV papain-like protease in a yeast assay | S. cerevisiae expressing SARS-CoV PLpro, growth rescue | Potency, µM (doses to about 32.9 µM), for inactives: top-dose activity, positive = growth rescue, hits mostly activators | 330,000 compounds, 0.19% hits | AID 485353; calls by dose curve; note: 0% is about no effect; nearly all actives have a fitted effect of over 55% in size
Sm TGR block: blocks Schistosoma mansoni thioredoxin glutathione reductase. Potency, µM (doses to about 114 µM), for inactives: at the highest dose activity change, negative = inhibition, usual class: inhibitors. Q962Y6. 360,000 compounds, 3% hits. purified TGR, DTNB reduction, TNB absorbance 405 nm; note: % is set by controls: 0 for no effect and ±100 for the full control effect; nearly all actives have a fitted effect of over 60% in size
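First, TGR (20 nM dispensed) and NADPH were mixed with compound. Second, a 15 min room-temperature incubation followed. Third, further NADPH and then DTNB were added to start the reaction. Finally, TNB absorbance was monitored kinetically.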
Pf growth 48h: inhibits P. falciparum growth in the first generation, 48 h. P. falciparum luciferase growth in erythrocytes, 48 h. Potency, µM (doses to about 28.7 µM), without a hit: at the highest dose activity change, negative = inhibition, actives largely listed as inhibitors. 310,000 compounds, 5.9% hits; note: % is set by controls: 0 for no effect and ±100 for the full control effect
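Here the parasites carry a stable luciferase gene and grow inside erythrocytes in Albumax-based RPMI medium with compound for one erythrocytic cycle. Activity is scored as loss of luminescent signal.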
AmpC no deterg: inhibitors of E. coli AmpC beta-lactamase without detergent; P00811; AmpC nitrocefin hydrolysis, absorbance 480 nm, 0.0001% Triton; Potency, µM (doses to about 57.1 µM), inactives show at the highest dose activity change, negative = inhibition, usual class: inhibitors; 330,000 compounds, 0.52% hits;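 note: plate controls were no compound for no effect and no enzyme for full effect; nearly all actives have a fitted effect of over 20% in size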
Target sequence (P00811 whole entry, looked up): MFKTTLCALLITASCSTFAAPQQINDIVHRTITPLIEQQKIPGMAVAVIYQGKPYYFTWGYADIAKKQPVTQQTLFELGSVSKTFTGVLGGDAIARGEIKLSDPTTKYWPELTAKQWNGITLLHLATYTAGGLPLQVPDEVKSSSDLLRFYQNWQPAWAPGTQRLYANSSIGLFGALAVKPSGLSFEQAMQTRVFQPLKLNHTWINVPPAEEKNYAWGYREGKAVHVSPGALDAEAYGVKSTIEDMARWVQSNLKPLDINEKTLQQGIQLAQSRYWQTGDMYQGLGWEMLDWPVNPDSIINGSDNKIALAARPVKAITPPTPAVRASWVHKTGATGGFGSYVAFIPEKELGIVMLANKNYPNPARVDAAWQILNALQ
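AmpC (5.3 nM in the dispensed reagent) in 20 mM phosphate pH 7.0 with 0.01% (detergent screen) or 0.0001% Triton X-100 was preincubated with compounds for 15 min at room temperature. Nitrocefin was then added from an 800 uM solution, and hydrolysis was followed at 480 nm.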
AmpC inh detg: blocks E. coli AmpC beta-lactamase in detergent assay; 370,000 compounds, 0.041% hits; P00811; Potency, µM (series often up to 114 µM), for inactives: top-dose activity change, negative = inhibition, usual class: inhibitors; AmpC hydrolysis of nitrocefin, absorbance 480 nm, 0.01% Triton; AID 485294;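 note: 0% = no-compound wells and -100% = no-enzyme wells; nearly all actives have a fitted effect of over 25% in size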
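AmpC (5.3 nM in the dispensed reagent) in 20 mM phosphate pH 7.0 with 0.01% (detergent screen) or 0.0001% Triton X-100 was preincubated with compounds for 15 min at room temperature. Nitrocefin was then added from an 800 uM solution, and hydrolysis was followed at 480 nm.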
Pf growth 96h: inhibits malaria parasite growth, 96 h. P. falciparum luciferase reporter growth, 96 h. Potency, µM (doses to about 28.7 µM), for inactives: top-dose activity change, negative = inhibition, actives largely listed as inhibitors. 320,000 compounds, 6.9% hits; note: % is set by controls: 0 for no effect and ±100 for the full control effect
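Erythrocytes infected with luciferase-expressing P. falciparum were dispensed at 2% hematocrit and 0.05% parasitemia (final), then incubated with compounds 96 hours at 37 C in 5% CO2. Luminescence after detection reagent addition reported growth.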
Active calls of the source: *; ? = inconclusive; nt = no result shown. Unless noted, calls come from the whole dose curve; as a rule, active = well fitted curve in the direction sought with a large enough effect; inconclusive = small, poorly fitted or top-dose-only effect, or another doubt; inactive = no such curve, though single readings can be large; an effect the other way counts as inactive or inconclusive. Potency is the fitted concentration of half-maximal effect.

SMILES	SARS PLpro yeast	Sm TGR block	Pf growth 48h	AmpC no deterg	AmpC inh detg	Pf growth 96h
COc1ccc2[nH]cc(/C=N/NS(=O)(=O)c3ccc(C)cc3)c2c1	4.2%	0.8%	5.2%	-47.4%	7.7%	26.6%
O=C(CCl)Nc1cccc(S(=O)(=O)NC2=NCCC2)c1	-0.4%	6.31µM*	3.29µM*	-15.5%	-10.2%	4.65µM*
CC(=O)Nc1cccc(C(=O)OCC(=O)c2ccc(S(=O)(=O)N3CCCCC3)cc2)c1	-5.7%	-0.8%	-1.9%	-26.2%	-19.7%	-1.6%
CP(=O)(Nc1ccc(Cl)cc1)c1nc2c(s1)CCCC2 (stereo not drawn)	2.1%	22.4µM*	72.5%	-10.4%	-0.2%	30.9%
COc1ccc(Nc2oc(-c3ccc(COc4cccc(C)c4)o3)nc2C#N)cc1	nt	-2.8%	nt	nt	8.9%	nt
CCC(C)NC(=O)Cn1nc(Cc2ccncc2)c2ccccc2c1=O (stereo not drawn)	2.3%	5.1%	-9.0%	-9.0%	3.5%	6.57µM*
O=C(Cc1ccc(F)cc1)N1CCC(c2nc3c(nnn3Cc3ccc(Cl)cc3)c(=O)[nH]2)CC1	nt	4.3%	nt	nt	0.1%	nt
O=C(O)C1Nc2c(O)cccc2C2C=CCC12 (stereo not drawn)	?	8.91µM*	10.2%	?	?	14.7µM*
COCCn1c(C)cc(O)c(C(c2ccccc2)N2CCN(c3ccccc3F)CC2)c1=O (stereo not drawn)	nt	7.08µM*	nt	nt	1.1%	nt
CCOc1cc(C2NCc3ccccc3-n3cccc32)ccc1OC (stereo not drawn)	0.5%	9.0%	?	6.2%	-9.9%	23.3%
COCCNC(=O)CN1C(=O)c2cccnc2Sc2ccccc21	nt	-9.9%	nt	nt	1.1%	nt
CCO[C@H]1OC(C(=O)Nc2ccccc2)=C[C@@H](c2cn(C(C)=O)c3ccccc23)[C@@H]1CCCO	0.6%	-10.5%	?	148.6%	-2.3%	?
CN(CC(=O)Nc1cccc(S(=O)(=O)NC2=NCCCCC2)c1)Cc1ccc(C(C)(C)C)cc1	-8.5%	2.1%	?	145.9%	-3.5%	?
CCOc1ccc(CNc2ccc(N3CCN(Cc4ccccc4)CC3)cc2)cc1	-12.6%	-22.6%	3.0%	-0.8%	-8.3%	9.28µM*
CN(C(=O)c1cccc(NC(=O)Cc2cccc([N+](=O)[O-])c2)c1)C1CCCC1	5.3%	nt	nt	-1.8%	nt	nt
CC1(C)CC(N=Cc2c(O)n(Cc3ccc4c(c3)OCO4)c(=O)c3ccccc23)CC(C)(C)N1	-8.5%	11.9%	8.28µM*	-3.6%	0.1%	10.4µM*
COCCNC(=O)CCCN1C(=O)CCn2nc(-c3cccn3C)cc21	nt	?	nt	nt	11.5%	nt
COc1ccc(NC(=O)C2CCN(S(=O)(=O)c3cccc4cccnc34)CC2)cc1OC	-5.3%	1.9%	-6.6%	-8.7%	?	6.57µM*
COc1ccc2cc(C(c3nnnn3C3CCCC3)N3CCCCCC3)c3nnnn3c2c1 (stereo not drawn)	-15.7%	-4.5%	3.2%	-17.8%	?	-16.9%
Cc1cc(O)c(C(c2ccccc2)N2CCC(C)CC2)c(=O)n1Cc1ccco1 (stereo not drawn)	nt	28.2µM*	nt	nt	-5.5%	nt
COc1ccc(N=c2cc(-c3ccc(O)cc3)oc3ccccc23)cc1	11.2%	-0.6%	3.29µM*	-18.1%	-4.8%	?
COc1ccc(CN(C(=O)CSc2nnc(-c3ccc(F)cc3)o2)c2ccc(F)cc2)cc1	-5.9%	-27.4%	-22.6%	-13.8%	-14.4%	-1.5%
CCOC(=O)c1c(/N=C/c2cc([N+](=O)[O-])ccc2O)sc(C)c1C	-74.6%	-10.8%	?	-57.9%	-12.7%	9.28µM*
CCc1ccc(/C=C\C(=O)N2CCc3ccccc3C2)cc1	-21.1%	12.8%	36.5%	-3.9%	-1.6%	48.3%
CC(=O)Nc1ccc(C(=O)CSc2nnnn2C(C)C)cc1	-19.9%	-2.2%	26.7%	-15.3%	-19.5%	?
SMILES	SARS PLpro yeast	Sm TGR block	Pf growth 48h	AmpC no deterg	AmpC inh detg	Pf growth 96h
CC(C)N(C(=O)CSc1nnc(NC(=O)c2cccs2)s1)C(C)C	-1.1%	-0.4%	?	-22.2%	-0.4%	10.4µM*
CN(C)CCCN(C(=O)/C=C/c1cccs1)c1nc2ccc(F)cc2s1	-2.7%	6.7%	?	107.0%	1.6%	?
CCOc1cc(C(=O)Nc2ccc(-c3nc4ncccc4o3)cc2C)cc(OCC)c1OCC	nt	-0.9%	nt	nt	-2.9%	nt
O=C(CSc1ccc(Cl)cc1)Nc1cc(-c2nc3ncccc3o2)ccc1Cl	-0.7%	0.5%	?	-16.1%	-14.6%	4.65µM*
CCC(NC(=S)NC1CCCCC1)c1ccc(C)cc1 (stereo not drawn)	-5.3%	57.8%	?	-34.8%	-8.1%	7.38µM*
CCOc1ccc2[nH]c3c(N4CCN(C(=O)c5ccco5)CC4)ncnc3c2c1	0.2%	-1.3%	?	-10.5%	6.7%	11.7µM*
Clc1ccc(COC(Cn2ccnc2)c2ccc(Cl)cc2Cl)c(Cl)c1 (stereo not drawn)	-57.0%	1.5%	2.08µM*	29.5%	-4.6%	1.65µM*
CCN(c1ccccc1)S(=O)(=O)c1ccc(N2CCN(c3ccccc3O)CC2)nc1	3.8%	-21.7%	6.57µM*	-31.1%	-13.5%	9.28µM*
CNC(=O)C1CCC(=O)N1Cc1ccccc1Cl (stereo not drawn)	0.3%	14.7%	31.2%	-21.1%	?	nt
CCCN(CC(=O)Nc1cccc(S(N)(=O)=O)c1)CC(=O)Nc1ccc(F)c(F)c1F	-0.6%	-0.7%	-0.6%	5.1%	-3.2%	3.3%
CCOC(=O)c1c(C)n(C)c2ccc(O)c(CN(C)C)c12	-7.4%	?	-7.0%	-19.4%	-6.9%	18.9%
O=C(COc1ccc(Br)cc1Cl)Nc1ncn[nH]1	nt	4.6%	nt	nt	-1.8%	nt
CCN(CC)CCNC(=O)c1c(C)[nH]c(/C=C2\C(=O)Nc3ccc(F)cc32)c1C	nt	nt	2.13µM*	nt	nt	2.69µM*
COc1cccc(C(=O)NN2c3ccccc3CCc3ccccc32)c1	-8.5%	5.2%	9.28µM*	-13.9%	-1.8%	13.1µM*
O=S(=O)(NC1CCCCC1N1CCN(c2ccc(F)cc2)CC1)c1ccc(Cl)cc1 (stereo not drawn)	-19.1%	-5.3%	13.1µM*	-21.3%	-8.7%	?
Cc1cc(C)cc(NC(=O)c2cc(C)nc3c2c(C)nn3-c2ccccc2)c1	nt	9.1%	nt	nt	16.7%	nt
CNC(=O)CSc1nnc(NC(=O)Nc2ccccc2)s1	nt	-2.8%	nt	nt	8.4%	nt
Cc1ccc2nc(CN3CCN(C(=O)Nc4cccc(C)c4C)CC3)oc2c1	nt	0.1%	nt	nt	0.4%	nt
O=C(/C=C/c1ccc(F)cc1)NC(=S)NNC(=O)[C@H]1C[C@@H]1c1ccccc1	14.1%	-10.2%	32.2%	10µM*	-2.5%	50.5%
